From PubChem BioAssay
Rows were chosen to be rich in hits. Some 7.5% of all compounds tested hit in one or more screens of this group.
SMN2 splice enh: enhancers of SMN2 splice variant expression; 210,000 tested, 2.8% active; HEK293 SMN2-luciferase splicing reporter, luminescence, 30-36 h; Potency, µM (doses to about 46.1 µM), without a hit: at the top dose activity change, positive = activation, most hits filed as activators; note: % of control where 0% means no effect; nearly all actives have a fitted effect of over 55% in size
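HEK293 cells carry an SMN2 minigene-luciferase reporter in which exon 7 inclusion puts luciferase in frame. Cells were seeded at 2000 cells/well, attached for 10-12 hours, then exposed to compounds for 30-36 hours at 37C before ONE-Glo luminescence.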
ELG1 genotoxic: inducers of genotoxicity in HEK293T ELG1-luciferase cells; 330,000 tested, 1.3% active; HEK293T ELG1-luciferase reporter, luminescence, 16 h; AID 504466; Potency, µM (titrated, usually from 46 µM), inactives show at the highest dose activity change, positive = activation, most hits filed as activators; note: % of control where 0% means no effect; nearly all actives have a fitted effect of over 60% in size
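DMSO vehicle served as control against compound-treated ELG1-luciferase HEK293T cells; exposure lasted 16 hr at 37 °C and 5% CO2, followed by ONE-Glo luminescence detection after 30 min.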
FLuc modulator: counter-screen for miR-21 project: firefly luciferase inhibitors or activators. Potency, µM (titrated, usually from 57.5 µM), for the others: top-dose activity change, negative = inhibition, usual class: inhibitors. AID 588342. purified FLuc, Km substrates, luminescence inhibition. 360,000 tested, 6.9% active;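 note: plate controls were vehicle for no effect and reference inhibitor for full effect; nearly all actives have a fitted effect of over 55% in size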
Target sequence (P08659 whole entry, looked up): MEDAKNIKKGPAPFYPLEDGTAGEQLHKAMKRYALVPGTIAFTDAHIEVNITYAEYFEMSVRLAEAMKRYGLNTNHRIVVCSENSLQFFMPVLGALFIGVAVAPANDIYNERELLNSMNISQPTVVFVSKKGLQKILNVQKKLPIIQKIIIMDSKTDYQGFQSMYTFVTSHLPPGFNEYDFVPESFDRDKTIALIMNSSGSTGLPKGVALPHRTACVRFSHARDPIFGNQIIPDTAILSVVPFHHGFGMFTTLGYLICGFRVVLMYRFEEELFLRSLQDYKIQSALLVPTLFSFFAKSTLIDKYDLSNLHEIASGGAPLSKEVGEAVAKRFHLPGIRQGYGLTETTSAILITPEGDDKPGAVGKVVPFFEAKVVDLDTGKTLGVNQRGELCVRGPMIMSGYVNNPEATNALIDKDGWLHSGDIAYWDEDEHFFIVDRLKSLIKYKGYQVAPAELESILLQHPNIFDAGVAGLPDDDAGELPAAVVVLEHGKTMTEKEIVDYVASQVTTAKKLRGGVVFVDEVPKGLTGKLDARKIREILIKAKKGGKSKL
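Biochemical qHTS of compounds, final roughly 60 µM downward over six points, against 10 nM purified firefly luciferase using Km concentrations of substrates (10 uM D-luciferin, 10 uM ATP) in Tris acetate pH 7.5 buffer; luminescence output.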
NPC1 promoter act: NPC1 promoter activation | Huh7 NPC1 promoter luciferase reporter, 24 h | Potency, µM (highest dose often 9.22 µM), inactives show at the highest dose activation, actives largely listed as activators | 320,000 tested, 2.4% active | AID 485313; note: % of control where 0% means no effect; nearly all actives have a fitted effect of over 60% in size
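Luminescence from an NPC1 promoter-driven luciferase reporter in stably transfected Huh7 cells was measured after 24 h compound treatment at 37 °C, followed by 10 min ambient incubation with luciferase detection reagent.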
Rab9 promoter act: Rab9 promoter activation. 320,000 tested, 2.8% active. Potency, µM (highest dose often 9.22 µM), for the others: at the top dose activation, negative = inhibition, hits mostly activators. Huh7 Rab9 promoter-luciferase reporter, luminescence, 24 h. AID 485297; note: % of control where 0% means no effect; nearly all actives have a fitted effect of over 60% in size
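Luminescence from Amplite-detected luciferase (10 minutes, ambient) reports Rab9 promoter activation. Before that, stable Rab9-luciferase Huh7 cells (1500/well, reduced-serum OP-MEM I plus 10% FBS) were exposed to compound for 24 hours at 37C.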
* marks the source's active call; other numbers are inactive results; ? = inconclusive; nt = no result given; [ ] = remark or other dose. Calls come from the whole dose curve; as a rule, active = well fitted curve in the direction sought with a large enough effect; inconclusive = small, poorly fitted or top-dose-only effect, or another doubt; inactive = no such curve, though single readings can be large; an effect the other way counts as inactive or inconclusive. Potency is the fitted concentration of half-maximal effect.

SMILES | SMN2 splice enh | ELG1 genotoxic | FLuc modulator | NPC1 promoter act | Rab9 promoter act
CC1CCN(c2ncnc3c2cnn3-c2ccccc2)CC1 | 13µM* | 1.5µM* | 2.1µM* | 0.89µM* | 0.63µM*
N#Cc1cn(CCOc2ccccc2F)c2ccccc12 | 21% | 2% | ? | 1% | -2%
COc1ccc2nc3ccccc3nc2c1N | nt | 18µM* | 4.8µM* | 2.2µM* | 3.2µM*
COc1cccc(CNc2ncc(Br)cc2Br)c1O | 18% | 14% | 27µM* | ? | ?
COc1cc(/C=C2\C(=N)N3N=C(S(C)(=O)=O)SC3=NC2=O)ccc1OC(=O)c1ccco1 | nt | -1% | 19µM* | 0% | 2%
Cc1ccc2nc(NC(=O)CSCC(=O)Nc3cc(C)on3)sc2c1 | nt | ? | ? | ? | 2.5µM*
COC(=O)c1ccc(NC(=O)c2ccc(F)cc2)o1 | -27% | 0% | ? | -3% | -6%
COC(=O)c1sccc1-c1ccc(C(=O)Nc2ccccc2)o1 | ? | ? | 7.6µM* | 3.5µM* | 2.2µM*
CCOc1ccc(NC(=O)c2ccco2)cc1 | 10µM* | ? | 4.8µM* | 0.71µM* | 0.63µM*
COc1ccc(C(=O)COC(=O)c2cc(=O)[nH]c3ccccc23)c(OC)c1 | nt | ? | ? | 3.2µM* | 2.2µM*
COCCn1c(SCC#N)nnc1-c1ccccc1O | ? | 0% | 0% | 0% | -5%
O=C1C(Cl)=C(NCCCN2CCOCC2)C(=O)N1CCc1ccccc1 | ? | ? | 1% | 10% | 5%
CCN(CC)C(=O)CSc1nc(N)c(C#N)c(-c2cccs2)c1C#N | -16% | 6% | 2% | -4% | -4%
CCCc1cc(C(=O)O)c2ccccc2n1 | -2% | 6% | -1% | 9% | 7%
c1ccc(OCc2nnc(-c3ccccc3)o2)cc1 | 13µM* | ? | 17µM* | ? | 4µM*
O=C(Cc1c(F)cccc1Cl)Nc1ccncc1 | -36% | -7% | 3% | -2% | -4%
COC(=O)c1ccc2c(=O)n(NC(C)=O)c(=S)[nH]c2c1 | 2% | -1% | 9% | 1% | 1%
O=C(c1ccc(CSc2nc3ccncc3n2Cc2ccccc2F)cc1)N1CCCCCC1 | -18% | nt | 24µM* | nt | nt
CCOc1ccc(N(C(=O)c2snc(C(N)=O)c2N)C(C(=O)NCC2CCCO2)c2ccc(C)o2)cc1 (configuration not stated) | nt | 0% | 13µM* | 0% | 1%
c1ccc(-c2nc(N3CCNCC3)nc3ccccc23)cc1 | 12% | -5% | -1% | -1% | -1%
CC1=NN2C(=N)/C(=C\c3cc(C)n(-c4ccccc4)c3C)C(=O)N=C2S1 | -34% | 7% | 4.8µM* | 11% | 5%
Cc1cc(N/N=C/c2cccc(Cl)c2)nc(NCc2ccccc2)n1 | -17% | -1% | ? | -2% | -1%
O=C(Nc1cccc(F)c1)c1ccc(-c2ccccc2Cl)o1 | 11µM* | ? | 9.5µM* | -2% | -2%
O=C(CSc1ncccn1)N/N=C/c1ccc2c(c1)OCO2 | nt | ? | 11µM* | 26% | ?
COc1ccc(N=C2C(=Nc3ccc(OC)cc3)N(c3ccccc3)C(=S)N2C(=O)c2ccc(Cl)cc2)cc1 | 25µM* | ? | ? | 2% | 17%
SMILES | SMN2 splice enh | ELG1 genotoxic | FLuc modulator | NPC1 promoter act | Rab9 promoter act
NC(=O)CSc1nnc(NC(=O)c2ccc(S(=O)(=O)N3CCOCC3)cc2)s1 | nt | 0% | ? | 2% | 7%
CCC(Oc1ccccc1)C(=O)NCCCN1CCOCC1 (configuration not stated) | nt | 0% | 1% | -3% | 11%
Cc1ccc(-n2cc(CN3CCNC(=O)CC3)c(-c3ccc(F)cc3)n2)cc1 | nt | -1% | ? | -5% | 0%
CCOc1ncccc1C(=O)OCC(=O)Nc1ccc2c(c1)CCC2 | nt | -1% | nt | nt | nt
Cc1cc(NC(=O)COc2ccccc2)cc(-c2nc3ccccc3o2)c1O | 12% | nt | -7% | nt | nt
COc1ccc(OCCCC(=O)OC(C)C(=O)Nc2ccc(C)cc2)cc1 (configuration not stated) | nt | -1% | 0% | -4% | 3%
CN(CC(=O)Nc1ccccc1Br)C(=O)CNC(=O)c1ccc2c(c1)OCO2 | nt | 3% | 2% | -5% | 1%
CCSc1nc2c(cnn2-c2ccccc2)c(=O)n1N | nt | ? | 13µM* | 2.2µM* | 1.3µM*
COc1ccc(OC)c(NC(=O)Nc2ccccc2C)c1 | 21% | 2% | -7% | -2% | -3%
O=C1C(Cl)=C(N2CCOCC2)C(=O)N1CCc1ccccc1 | 13µM* | ? | 19µM* | 13% | ?
COc1ccc(C(=O)c2ccc(Cl)cc2)cc1 | -9% | 21µM* | ? | 15% | 27%
CCc1ccc(C(=O)Nc2cc(C)ccc2F)s1 | ? | 21% | 19µM* | 0% | 23%
C/C(=N\Nc1cc(N2CCOCC2)nc(C)n1)c1cccc([N+](=O)[O-])c1 | -41% | -4% | -14% | -20% | -17%
Cc1sc(-n2c(C)cc(/C=C3\SC(=S)NC3=O)c2C)c(C#N)c1C | 3% | 1% | 13µM* | -1% | ?
Cc1ccc(Nc2nc(N)c([N+](=O)[O-])c(NCc3ccco3)n2)cc1C | ? | 9% | 24µM* | ? | 26%
[N-]=[N+]=CC(=O)CNC(=O)[C@@H](Cc1ccccc1)N1C(=O)c2ccccc2C1=O | 4% | 1% | 8% | -1% | -6%
COc1ccc(COc2ccccc2C(=O)Nc2ccccn2)cc1[N+](=O)[O-] | -1% | 1% | 0% | -4% | -4%
Cc1ccc(OCC(=O)N(Cc2ccco2)Cc2ccco2)cc1 | 5% | nt | -12% | nt | nt
COc1cccc(C(=O)Nc2cccc(OC(C)=O)c2)c1 | 11µM* | 6% | ? | ? | ?
CC1=CN2C(=N)/C(=C/c3ccc(C)o3)C(=O)N=C2S1 | 2.8µM* | ? | 1.2µM* | 1.6µM* | 0.79µM*
COc1cc2ccccc2cc1C(=O)Nc1ccc(C)cn1 | nt | 2.9µM* | 3µM* | ? | ?
CCCCOc1ccc2c(c1)C(=O)c1cc(O)ccc1-2 | nt | ? | 27µM* | ? | 3.2µM*
Cc1noc(C)c1C(=O)OCC(=O)c1cc(C)n(Cc2ccccc2Cl)c1C | -21% | 16µM* | 11µM* | ? | ?
Cc1c(CCC(=O)NCCCCCC(=O)O)c(=O)oc2cc3occ(-c4ccccc4)c3cc12 | nt | 0% | ? | 0% | -10%
